# Experimental data reported in PubChem BioAssay AID1347048 (National Center for Advancing Translational Sciences (NCATS), 2019).
# The whole screen tested about 76,000 compounds, of which about 1,200 (1.6%) were called active. Roughly 4% stayed inconclusive and do not appear here. This is one part of a sample in which actives are shown more often than they occur. Calls follow the shape of the full dose curve.
# Molecular target: Atrial natriuretic peptide receptor 1 (Homo sapiens) (UniProt P16066)
# Assay: Natriuretic polypeptide receptor (hNpr1) antagonism - Primary qHTS; also: nearly all actives have a fitted effect of over 60% in size
# Settings: HEK293 hNpr1 GloSensor cGMP, ANP-stimulated luminescence; series mostly up to 46.3 µM; activity change, negative = inhibition: at the top concentration
# How it was run: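 HEK293 cells stably expressing human Npr1 and cGMP GloSensor pGS-40F, loaded 2 h with 2% GloSensor reagent, given compound 30 min at room temperature. Luminescence read before and 20 min after 0.1 nM hNppA.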
# % is scaled to controls: 0 for no effect and ±100 for the full control effect; potency is read from the fitted curve at half-maximal effect.
# Atrial natriuretic peptide receptor 1 (Homo sapiens), sequence (P16066 whole entry, looked up): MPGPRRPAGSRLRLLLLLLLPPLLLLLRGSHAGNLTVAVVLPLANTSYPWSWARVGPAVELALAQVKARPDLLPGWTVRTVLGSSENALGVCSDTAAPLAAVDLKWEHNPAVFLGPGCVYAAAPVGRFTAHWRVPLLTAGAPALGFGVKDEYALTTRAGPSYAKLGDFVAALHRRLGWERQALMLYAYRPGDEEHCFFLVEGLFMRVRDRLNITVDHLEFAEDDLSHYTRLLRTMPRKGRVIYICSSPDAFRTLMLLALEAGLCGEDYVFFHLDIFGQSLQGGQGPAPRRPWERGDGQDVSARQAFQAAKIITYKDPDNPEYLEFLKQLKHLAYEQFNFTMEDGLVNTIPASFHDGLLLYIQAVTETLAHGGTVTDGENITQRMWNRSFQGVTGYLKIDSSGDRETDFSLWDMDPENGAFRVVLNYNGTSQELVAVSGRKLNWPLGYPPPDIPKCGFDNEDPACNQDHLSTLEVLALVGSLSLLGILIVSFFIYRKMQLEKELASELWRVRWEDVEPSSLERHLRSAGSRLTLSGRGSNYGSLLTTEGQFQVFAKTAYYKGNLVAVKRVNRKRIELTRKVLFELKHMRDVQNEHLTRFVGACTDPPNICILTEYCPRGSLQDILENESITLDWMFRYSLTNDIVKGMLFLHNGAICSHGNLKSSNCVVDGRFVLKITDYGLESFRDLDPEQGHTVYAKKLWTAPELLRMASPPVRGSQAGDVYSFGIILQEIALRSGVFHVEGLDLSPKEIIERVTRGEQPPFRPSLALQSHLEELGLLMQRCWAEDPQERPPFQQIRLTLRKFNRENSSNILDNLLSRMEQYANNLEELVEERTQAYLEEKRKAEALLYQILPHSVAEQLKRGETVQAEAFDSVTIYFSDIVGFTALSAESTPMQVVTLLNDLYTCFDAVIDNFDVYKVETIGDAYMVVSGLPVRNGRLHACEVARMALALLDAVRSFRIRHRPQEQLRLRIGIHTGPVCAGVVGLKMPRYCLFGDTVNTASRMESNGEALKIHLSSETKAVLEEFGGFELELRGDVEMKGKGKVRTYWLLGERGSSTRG
Compound,"activity change, negative = inhibition",Potency
CN(C)C(=O)C1CN(C(=O)Nc2ccc(F)cc2F)CC12CCOCC2 (stereo unspecified),-8.52% (inactive),
CC1(C(=O)NCC2CCCO2)CCCc2cnc(Nc3ccccc3)nc21 (stereo unspecified),7.26% [at 70.6 µM] (inactive),
C=C(C)CN(CC)C(=O)c1c(C)oc2c1CN(Cc1cccc(F)c1)CC2,0.0659% (inactive),
COc1cccn(CC(=O)N(C)Cc2csc(C(C)C)n2)c1=O,-4.01% (inactive),
CC(C)(C)C(=O)N1CC[C@@H](CC(=O)O)[C@@H](CCN2CCN(c3cccc(C(F)(F)F)c3)CC2)C1,5.62% (inactive),
COc1ccc(-c2onc(C)c2C(=O)NCCC(c2ccccc2)c2ccccc2)cc1,-19.3% (inactive),
CS(=O)(=O)N1C[C@H]2CCN(C(=O)c3cc(F)ccc3Cl)C[C@H]21,11.3% (inactive),
CCNc1cc(N2CCC(CCC(=O)Nc3ccc(C)cc3C)CC2)ncn1,5.36% (inactive),
COc1ccc(-c2noc(CC3CCN(C(=O)CC4CCCCC4)CC3)n2)cc1,,6.31 µM (active)
COc1ccc(-c2cc(CC3(NCc4cccc(OC)c4)COC3)no2)cc1,-0.189% [at 70.6 µM] (inactive),
CCCNc1cc(N2CCC(CCC(=O)Nc3ccc(C)cc3)CC2)ncn1,-25.4% (inactive),
Cc1cc(F)ccc1NC(=O)CCC1CCCN(C(=O)c2ccc(Cl)s2)C1 (stereo unspecified),-23% (inactive),
O=C(Nc1ccc(-c2nnc3n2CCCC3)cc1)c1ccsc1,-1.56% (inactive),
CC(C)(CC(=O)O)CC(=O)N[C@H]1CO[C@H]2[C@@H]1OC[C@@H]2n1nnnc1-c1ccccc1,1.95% [at 70.6 µM] (inactive),
Cc1ccc2nc3n(c2c1)[C@@H](CNC(=O)COc1ccccc1)COC3,-25.6% [at 70.6 µM] (inactive),
COc1cccc(N2CC3(COCC2=O)CN(c2ccc(C(F)(F)F)cn2)C3)n1,-16.6% [at 70.6 µM] (inactive),
O=C(c1ccoc1)N1CCN(C(=O)c2nnn3c2COC(c2ccc(Cl)cc2)C3)CC1 (stereo unspecified),-24.7% (inactive),
O=C(c1cccnc1)N1CCC(Cc2nc(C3CCOCC3)no2)CC1,-27.1% (inactive),
Oc1ccc(-c2ccc(-c3nc(CCc4ccccc4)no3)cn2)cc1,-11.1% (inactive),
CN1CCCC2(CCN(C(=O)c3cccc(N4CCCC4=O)c3)C2)C1=O (stereo unspecified),13.1% (inactive),
COc1ccc(-c2nc(C3CC(=O)N(c4ccc(F)c(Cl)c4)C3)no2)cc1OC (stereo unspecified),-0.022% (inactive),
O=c1[nH]nc2n1CCCC2,-17.4% (inactive),
Cc1nc(-c2ccncc2)ncc1C(C)Nc1ncnc(C)c1C (stereo unspecified),,10 µM (active)
Cc1ccccc1CC(=O)N1CCC[C@H]1c1nc(-c2ccccc2Cl)no1,-12.8% (inactive),

Compound,"activity change, negative = inhibition",Potency
COCCC(=O)N1CCC2(CC1)CC(C(=O)N1CCOCC1)N(C)C2 (stereo unspecified),-0.444% (inactive),
CN1CCN(C(=O)C(C)(C)Oc2nn(Cc3cccc(Cl)c3)c3ccccc23)CC1,,15.8 µM (active)
O=C(Cc1cccnc1)N1CCCC(c2nc(CCOCC3CCCC3)no2)C1 (stereo unspecified),0.532% (inactive),
OC1(Cc2cc(-c3ccccc3)no2)CCN(c2ncncn2)CC1,,3.55 µM (active)
c1ccc(CO[C@@H]2CO[C@H]3[C@@H]2OC[C@@H]3n2nnnc2SCc2ccco2)cc1,,22.4 µM (active)
Cc1nc(CCNS(=O)(=O)c2ccc(Cl)cc2)no1,0% (inactive),
CCCC(C)C(=O)N1CCCN(C)c2ccccc21 (stereo unspecified),-13.8% (inactive),
O=C(NC1CCCCC1)N1CCCCCC1c1nc(-c2cccnc2)no1 (stereo unspecified),-4.2% (inactive),
COc1ccc(-c2noc([C@@H]3CCCN3C(=O)Cc3ccccc3Cl)n2)cc1,-1.5% (inactive),
O=C(Cc1c[nH]c2ncc(-c3ccccc3F)cc12)N1CCOCC1,,25.1 µM (active)
Cc1ccc2c(c1)nc1n2[C@@H](CNC(=O)c2ccccc2)COC1,4.31% [at 70.6 µM] (inactive),
CCN(CC)C(=O)[C@@H]1CCC[C@@H](NC2CCC2)CN(C)C(=O)C1,0.442% [at 70.6 µM] (inactive),
Cc1cccc(-c2cc(C3CCN(S(=O)(=O)c4ccc(C#N)cc4)CC3)[nH]n2)c1,-19.8% (inactive),
COc1ccc(CC(=O)N2CCC(Cc3nc(C(C)C)no3)CC2)cc1Cl,-25.4% (inactive),
CC(C)c1cc(C2CCCN2CCC(=O)Nc2ccc(C(N)=O)cc2)no1 (stereo unspecified),-2.82% (inactive),
CC(=O)N1CCCC(c2nn(-c3ccccc3)c(=O)[nH]2)C1 (stereo unspecified),-9.12% [at 70.6 µM] (inactive),
CCCN1CC(Oc2ccc(-c3noc(C4CC4)n3)cc2)C1,-2.63% (inactive),
Cc1cccc(C(=O)N2CCC(Oc3ccc(-c4noc(C(C)C)n4)cc3)C2)c1 (stereo unspecified),,11.2 µM (active)
O=C(c1ccnc(-c2nnc3ccc(N4CCOCC4)nn23)c1)N1CCCCC1,0.0035% [at 70.6 µM] (inactive),
Cc1cc(CNC(=O)c2ccc(-c3ccccc3Cl)o2)n(C)n1,,11.2 µM (active)
CCc1noc(-c2cn(C3CCN(C(=O)c4cccc(OC)c4)C3)nn2)n1 (stereo unspecified),-1.19% (inactive),
CN(Cc1csc(-c2ccccc2)n1)c1cc(C2CC(O)C2)nc(N)n1 (stereo unspecified),,2.51 µM (active)
O=C(C1CC1)N1CCCC(c2noc(COc3ccccc3F)n2)C1 (stereo unspecified),2.7% (inactive),
CCN(Cc1ccncc1)C(=O)c1ccc2c(c1)C(O)CCCCCN2C (stereo unspecified),-23% (inactive),

Compound,"activity change, negative = inhibition",Potency
O=C(c1cccc2[nH]ccc12)N1CCC2(CC1)N=C(c1cccc(Br)c1)NO2,-19.9% (inactive),
COc1ccccc1CNC(=O)CCC[C@@H]1[C@H]2CCCN3CCC[C@@H](CN1C(=O)c1ccccc1)[C@@H]23,-2.86% (inactive),
Cc1c[nH]c(CN2CCCC(CCc3ccc(F)cc3F)C2)c(C)c1=O (stereo unspecified),,2.51 µM (active)
COc1ccccc1C(=O)N1CCCC(n2cc(-c3nc(-c4ccccc4)no3)nn2)C1 (stereo unspecified),,4.47 µM (active)
Cc1cccc(OCC(=O)N2CCN(c3cc(C(F)(F)F)nc(C)n3)CC2)c1,-4.19% (inactive),
O=C(c1ccoc1)N1CCCC(c2nc(CCOCC3CCCC3)no2)C1 (stereo unspecified),-3.27% (inactive),
COc1ccc(CNC(=O)CN2C(=O)NC3(CCC(C(C)(C)C)CC3)C2=O)cc1OC (stereo unspecified),5.07% (inactive),
CC(=O)NC1(C)CN(Cc2ccc(-c3ccc4c(ccn4C)c3)s2)C1,,8.91 µM (active)
CN1CCN(Cc2ccc(Nc3ncc(-c4cccnc4)c4c3OCC4)cc2)CC1,-0.125% [at 70.6 µM] (inactive),
Cc1cccc(C(=O)N2CC(Oc3cccc(-c4nc(-c5ccccc5)no4)c3)C2)c1,-1.57% (inactive),
O=c1[nH]c(C2CCN(Cc3ccc(F)cc3)CC2)nn1Cc1ccccc1,-2.72% (inactive),
O=C(Nc1ccccc1)O[C@@H]1CO[C@H]2[C@@H]1OC[C@@H]2NS(=O)(=O)c1cccc2cccnc12,-9.3% (inactive),
COc1ccc(-c2cc(N3CCCN(C(=O)c4ccc(C)cc4)CC3)n[nH]2)cc1,3.59% (inactive),
CN(C)c1ccc(C(=O)NCc2nnc3cc(-c4nc(C5CC5)no4)ccn23)cc1,2.94% (inactive),
N#Cc1cccc(CN2CCC(C3=NC(O)c4cc(F)ccc4N3)CC2)c1 (stereo unspecified),,8.91 µM (active)
COc1ccc(C(=O)N2CCCC(Cc3nc(C4CCOCC4)no3)C2)cc1 (stereo unspecified),-11.9% (inactive),
COc1ccc(-c2nc3c(c(=O)[nH]2)CCN(C(=O)Cc2ccc(OC)c(Cl)c2)C3)cc1,0.917% (inactive),
COc1ccc(-n2nc(C)c([C@H]3C=C[C@@H](OC(=O)Nc4cccc(F)c4)C3)c2C)cc1,,20 µM (active)
CCn1c2c(c(=O)n1-c1ccccc1)CCN(C(=O)COc1ccccc1)C2,-0.0947% [at 70.6 µM] (inactive),
CCn1c(C2CCCNC2)nn(Cc2noc(-c3ccc(C)cc3)n2)c1=O (stereo unspecified),3.51% (inactive),
O=C(c1ccoc1)N1CCN(c2cc(-c3ccc(Cl)cc3)[nH]n2)CC1,0% (inactive),
O=C1NCCOCCCN(C(=O)CC2CCCC2)[C@H]2CCC[C@@H]12,1.56% (inactive),
c1ccc(-c2noc(-c3ccccc3OC3CCNC3)n2)cc1 (stereo unspecified),-13.3% (inactive),
O=C(c1cc(F)ccc1Cl)N1CCN(c2cc(-c3ccc(F)cc3)[nH]n2)CC1,,17.8 µM (active)

Compound,"activity change, negative = inhibition",Potency
COc1ccc(CN2C(=O)CO[C@H]3CN(Cc4cccnc4)C[C@H]32)cc1,9.88% [at 70.6 µM] (inactive),
COCCN1CCCCCC(O)c2cc(C(=O)Nc3cccc(OC)c3)ccc21 (stereo unspecified),-1.45% (inactive),
CCC(C)NC(=O)CN1C(=O)NC2(CCC(C(C)(C)C)CC2)C1=O (stereo unspecified),12.3% (inactive),
O=C(c1ccoc1)N1CC(Oc2ccc(-c3nc(-c4ccccc4)no3)cc2)C1,-2.34% (inactive),
Cc1cc(NC(=O)c2ccc3c(c2)OCCN(CCC(F)(F)F)C3)ccc1F,-3.62% [at 70.6 µM] (inactive),
COc1ccc(-c2noc([C@@H]3CCCN3C(=O)CCc3ccccc3)n2)cc1,-18.3% (inactive),
Cc1ccc(CC(=O)N2CCC(Cc3nc(-c4cnccn4)no3)CC2)cc1,-2.52% (inactive),
Cc1noc(C)c1C(=O)N1CCCC(CCc2ccc(F)cc2F)C1 (stereo unspecified),-5.53% (inactive),
O=C(Nc1ccc(F)cc1)c1ccc2ccnn2c1,-2.71% [at 70.6 µM] (inactive),
CN(C)C(=O)c1n[nH]c2c1CN(C(=O)c1cccc(C(F)(F)F)c1)CC2,3.83% (inactive),
COc1ccc(C2Cn3nnc(C(=O)N4CCC(C(=O)NCc5ccc(C)cc5)CC4)c3CO2)cc1 (stereo unspecified),-10.2% (inactive),
O=C(NC1CCCC1)N1CCC(Oc2ccc(-c3noc(C4CC4)n3)cc2)C1 (stereo unspecified),,8.91 µM (active)
O=c1[nH]c(C2CCCN(Cc3ccc(-c4ccsc4)cc3)C2)nc2ccc(F)cc12 (stereo unspecified),-27.1% (inactive),
COc1cccc(C(=O)N2CCC(Cc3nc(-c4cnccn4)no3)CC2)c1,5.25% (inactive),
O=C(c1ccc(F)cc1F)N1CCN(c2cc(-c3ccc(Cl)cc3)[nH]n2)CC1,,14.1 µM (active)
CC1(C(=O)NCc2ccc3c(c2)OCO3)CCc2cnc(NCc3ccccc3)nc21 (stereo unspecified),,35.5 µM (active)
O=C(Nc1ccc(C(F)(F)F)cc1)N[C@@H]1C[C@H](CO)[C@@H](O)[C@H]1O,-3.69% [at 70.6 µM] (inactive),
CN(Cc1ccc(CCN)cc1)Cc1cccc(-n2cccn2)c1,5.67% (inactive),
O=C(NCC1CC1)C1Cn2cccc2C(=O)N1Cc1cccnc1 (stereo unspecified),2.95% (inactive),
CN(CCc1cn[nH]c1)c1ccc(-c2nc(-c3ccccc3F)no2)cn1,,8.91 µM (active)
COc1cc(OC)cc(C(=O)N2CCCC(n3cc(-c4nc(C(C)C)no4)nn3)C2)c1 (stereo unspecified),-11.7% (inactive),
COc1ccc2nc3n(c2c1)[C@@H](CNC1CCCCC1)COC3,-15.1% [at 70.6 µM] (inactive),
Cc1nc(-c2cn(C3CCCN(C(=O)c4cc(F)ccc4F)C3)nn2)no1 (stereo unspecified),0% (inactive),
O=C(Nc1ccccc1)c1nc2c(o1)CCN(Cc1cccc(Cl)c1)CC2,,11.2 µM (active)
